Tests used:
Conditions in all cases: concentration: 1 μM, replicates: in singlicate; n = 1
CDKL5 = tested on: CDKL5
CHEK1 = tested on: CHEK1
CHEK2 = tested on: CHEK2
CIT = tested on: CIT
CLK1 = tested on: CLK1
CLK2 = tested on: CLK2
CLK3 = tested on: CLK3
CLK4 = tested on: CLK4
CSF1R-autoinhibited = tested on: CSF1R-autoinhibited
CSF1R = tested on: CSF1R
CSK = tested on: CSK
CSNK1A1L = tested on: CSNK1A1L
CSNK1A1 = tested on: CSNK1A1
CSNK1D = tested on: CSNK1D
CSNK1E = tested on: CSNK1E
CSNK1G1 = tested on: CSNK1G1
CSNK1G2 = tested on: CSNK1G2
CSNK1G3 = tested on: CSNK1G3
CSNK2A1 = tested on: CSNK2A1
CSNK2A2 = tested on: CSNK2A2
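Also: KINOMEscan kinase panel screen.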

Compound | %Inh (CDKL5) | %Inh (CHEK1) | %Inh (CHEK2) | %Inh (CIT) | %Inh (CLK1) | %Inh (CLK2) | %Inh (CLK3) | %Inh (CLK4) | %Inh (CSF1R-autoinhibited) | %Inh (CSF1R) | %Inh (CSK) | %Inh (CSNK1A1L) | %Inh (CSNK1A1) | %Inh (CSNK1D) | %Inh (CSNK1E) | %Inh (CSNK1G1) | %Inh (CSNK1G2) | %Inh (CSNK1G3) | %Inh (CSNK2A1) | %Inh (CSNK2A2)
COc1ccc(Nc2nccc(-c3ccc(NC(=O)c4cc5cc(F)ccc5[nH]4)cc3)n2)cc1 [GSK1229496] | 0% | 100% | 26% | 0% | 5% | 0% | 19% | 18% | 15% | 0% | 0% | 0% | 0% | 0% | 21% | 0% | 0% | 17% | 0% | 0%
O=C(Nc1n[nH]c2cc(-c3ccsc3)ccc12)C1CC1 [SB-732932] | 17% | 0% | 0% | 0% | 2% | 21% | 0% | 7% | 16% | 16% | 0% | 17% | 0% | 0% | 0% | 24% | 0% | 0% | 29% | 52%
O=c1cc(N2CCOCC2)nc2n(Cc3cccc(Cl)c3Cl)c3ccccc3n12 [GSK2299009] | 7% | 3% | 0% | 21% | 27% | 2% | 1% | 8% | 0% | 28% | 21% | 11% | 0% | 19% | 41% | 8% | 0% | 17% | 11% | 31%
Cc1ccc(NC(=O)Nc2ccc(Cl)c(C(F)(F)F)c2)cc1-c1ccc(C(=O)Nc2ccncc2)cc1 [GSK1398470] | 6% | 0% | 0% | 90.6% | 14% | 3% | 0% | 24% | 0% | 30% | 0% | 9% | 22% | 7% | 7% | 11% | 24% | 21% | 21% | 0%
Fc1ccc(-c2nn3cccc(F)c3c2-c2ccncc2)cc1 [GW475620] | 0% | 0% | 0% | 96.3% | 22% | 0% | 6% | 26% | 0% | 0% | 0% | 30% | 69% | 94% | 96.2% | 16% | 2% | 24% | 11% | 9%
COc1ccc(Nc2nccc(N3CCC(NC(=O)c4cc5ccccc5s4)C3)n2)cc1 (centres unmarked) [GSK1379738] | 0% | 100% | 0% | 0% | 24% | 7% | 4% | 0% | 0% | 19% | 2% | 2% | 0% | 9% | 34% | 0% | 0% | 17% | 5% | 0%
Fc1ccc(-c2nc3n(c2-c2ccncc2)CCS3)cc1 [GI98581] | 0% | 0% | 0% | 92.9% | 28% | 0% | 0% | 9% | 0% | 0% | 0% | 30% | 84% | 95.3% | 98.2% | 14% | 17% | 32% | 10% | 6%
O=C(Nc1n[nH]c2nc(-c3cccs3)c(Br)cc12)C1CCCC1 [SB-743341] | 0% | 9% | 9% | 4% | 0% | 18% | 31% | 12% | 0% | 18% | 9% | 13% | 27% | 0% | 0% | 0% | 0% | 0% | 10% | 17%
O=C(Nc1n[nH]c2nc(-c3ccco3)c(Br)cc12)C1CCN(Cc2ccccc2)C1.O=C(O)[C@H](O)[C@@H](O)C(=O)O (centres unmarked) [SB-742034] | 85% | 16% | 0% | 0% | 0% | 0% | 0% | 7% | 0% | 10% | 11% | 8% | 21% | 28% | 0% | 4% | 32% | 0% | 22% | 37%
CNc1nc(-c2ccc3c(N)n[nH]c3c2)cc(N2C[C@@H](C(=O)NC3CCCCC3)OC[C@H]2C)n1 [GSK2375584] | 1% | 7% | 27% | 0% | 21% | 0% | 0% | 20% | 37% | 2% | 1% | 16% | 66% | 41% | 38% | 2% | 4% | 26% | 1% | 8%
